This is an account of results in ChEMBL document CHEMBL4513216, “Probing the Open Global Health Chemical Diversity Library for Multistage-Active Starting Points for Next-Generation Antimalarials” (ACS Infect Dis, 2020).

The structures appear in SMILES notation. Out of some 65,000 compounds screened, about 2,100 (3.2%) showed an effect of 50% or more. The median lay at about -52%. The entries come from a sample that favours strong results as a whole.

For the assay, the system named is Plasmodium falciparum. The experiment in a line: Screen against P. falciparum Asexual Blood Stage (ABS), at 5uM. The class given is functional, Dd2. Particulars: tested at 5 uM.
For the compound `COCC(=O)NC(C)c1sc(-c2ccccc2F)nc1C` (stereo not drawn), the INHIBITION is reported as -22.6%.

In the case of `COCC(=O)Nc1ccc(C)cc1-c1nc(C2CC2)no1`, the INHIBITION is -92.7%.

In the case of `CCOC(=O)[C@H]1[C@@H](O)C(=O)N(C)C12CCN(C(=O)c1ccccc1)CC2`, the INHIBITION is -32.3%.

As for `CC(C)n1ccnc1CN1CCCN(C(=O)c2cnc[nH]2)CC1`, the INHIBITION was 60.4%.

For `Cc1nccn1CCCn1cncc1-c1ccc2c(c1)CCCN2C`, the INHIBITION was -15.5%.

On to `CCSc1ccccc1C(=O)NCCN1CCC(c2cccs2)CC1`, for which the INHIBITION is given as 30.9%.

On to `c1cncc(C[C@@H]2CC[C@H](CN3CCCOCC3)O2)c1`, for which the INHIBITION was -54%.

In the case of `c1ccc(CCN2CCCC(Cn3ccnc3)C2)cc1` (stereo not drawn), the INHIBITION was found to be 64.5%.

`Cc1cccc(C2CCCN2Cc2nc(N)nc(N(C)C)n2)c1C` (stereo not drawn): the INHIBITION is on record as -12.4%.

Regarding `CCC(c1ccc(F)cc1F)N1CCN(CCO)CC1` (stereo not drawn), the INHIBITION was 34.1%.

For `N#Cc1cccc(CNc2ccc(F)cc2OCCO)c1`, the INHIBITION is given as -11%.

Regarding `CC(O)Cc1cn(CC2CCN(c3nccc4occc34)CC2)nn1` (stereo not drawn), the INHIBITION is -39.4%.

As to `Cn1nccc1-c1ncc2c(c1C(=O)O)CCN(Cc1ccccc1)C2`, the INHIBITION is listed as -41.8%.

Take `CC(C)(C)c1nc(CN(CCC2CCCCC2)CC(N)=O)no1`: the INHIBITION is listed as -85.5%.

As to `Cn1ccnc1C(NCc1ccc(Br)cc1)c1ccccc1` (stereo not drawn), the INHIBITION is on record as 52.2%.

`O=C(Cn1cccn1)Nc1ccc(N2CCOCC2)cc1`: the INHIBITION is reported as -6.33%.

With `COCCN(C)C[C@H]1C[C@H](CO)CN(C(=O)c2ccc(=O)n(C)c2)C1`, the INHIBITION came out at -100%.

As for `COc1cccc(N2CCN(Cc3nccn3C(C)C)CC2=O)c1`, the INHIBITION is -72.4%.

For `CN(C)CCOCC1CN(Cc2cccs2)Cc2ccnn2C1` (stereo not drawn), the INHIBITION is recorded as 63.4%.

For the compound `CNC(=O)CN1CCOCC12CCN(C(=O)c1ccc(C)cc1)CC2`, the INHIBITION is on record as -78%.

Take `COCCN1C[C@@H]2CN(S(=O)(=O)c3cccs3)C[C@@H]2C1=O`: the INHIBITION is given as -43.2%.

Turning to `Cc1cccc(-c2nc(N)nc3c2CN(C(=O)c2cc(C)n[nH]2)C3C)c1` (stereo not drawn), the INHIBITION was 32.2%.

On to `COCc1ncn2c1CN(C(=O)c1cccc3cccnc13)CC2`, for which the INHIBITION is listed as -90.6%.

Take `CN1C(Cn2cccn2)C[C@@H]2CN(Cc3cnn(C)c3)CC[C@@H]21` (stereo partly drawn): the INHIBITION is reported as -48.5%.

For `Cc1nn(C)c(C)c1C1CCCN1C(=O)c1ccc(N(C)C)nc1` (stereo not drawn), the INHIBITION is -54.2%.

For `COc1ccc(C(=O)CCC(=O)NCc2c(C)noc2C)cc1F`, the INHIBITION is recorded as -164%.

As for `c1ccc(Cc2noc(CN3CCCCC3Cn3cncn3)n2)cc1` (stereo not drawn), the INHIBITION was -14.9%.

For `COc1ccc(C[C@H]2CN(C3CCOCC3)CC[C@H]2OCC2CC2)cc1`, the INHIBITION is on record as 68.4%.

As to `CC(C)NC(=O)C1CCC2(CCN(Cc3cnn(C)c3)CC2)CO1` (stereo not drawn), the INHIBITION is -63.9%.

For `N[C@H]1CN(S(=O)(=O)c2cccnc2)C[C@@H]1C1CC1`, the INHIBITION was -59.9%.

For `CN(Cc1ccccc1)S(=O)(=O)N1C[C@@H](C(=O)O)[C@H](C2CC2)C1`, the INHIBITION was -76.5%.

Take `CN(Cc1n[nH]c2c1CCC2)c1nc(C2CCCC2)nc2c1CNC2`: the INHIBITION is reported as 2.51%.

In the case of `CN(C)C(CNCc1nc(-c2ccsc2)no1)c1cccs1` (stereo not drawn), the INHIBITION is reported as 12.3%.

Regarding `COc1ccccc1C(=O)N1CCOCC1c1c(C)n[nH]c1C` (stereo not drawn), the INHIBITION was determined as 57.5%.

For the compound `CS(=O)(=O)NCCCN1CCCC1c1cccc(Br)c1` (stereo not drawn), the INHIBITION came out at 65.4%.

With `Cc1nc(NS(=O)(=O)c2cccc(F)c2C)no1`, the INHIBITION is -25.8%.

Regarding `CN1CCCC1CNC(=O)CCCOc1ccc(F)cc1` (stereo not drawn), the INHIBITION worked out at 48.7%.

Turning to `CCc1nnc2n1CCN(Cc1cccc3c1OCCO3)C2`, the INHIBITION was 43.7%.

As for `CCOCCC(=O)Nc1ccnn1-c1ccc(Cl)cc1`, the INHIBITION is listed as -23.8%.

As to `Cc1ccc(C(=O)NCc2ccnc(N3CCN(C)CC3)c2)cn1`, the INHIBITION is recorded as -38.9%.

As for `O=C(c1cccc(-n2cccn2)c1)N1CCCOC(CN2CCCC2)C1` (stereo not drawn), the INHIBITION is reported as 53.4%.

`Fc1cccc(-c2nccnc2C2CCCNC2)c1` (stereo not drawn): the INHIBITION is on record as 14.9%.

In the case of `Cc1cc(C)n(CC2CCCN2C(=O)c2cn[nH]c2C)n1` (stereo not drawn), the INHIBITION is recorded as -90%.

As for `COCCN1Cc2ccccc2C2(CCN(C(=O)c3ccco3)CC2)C1`, the INHIBITION turned out to be -50.4%.

Take `Oc1cc(CCC2CCCCN2)cc(-c2cccnc2)c1` (stereo not drawn): the INHIBITION was found to be 69%.

As to `O=C(c1ccc[nH]1)N1C[C@H](OCc2ccccn2)[C@H]2COC[C@H]21`, the INHIBITION was -89.2%.

For `CC(C)N(CCNc1nc(C2CCCC2)nc2c1cnn2C)C(C)C`, the INHIBITION is reported as 58.6%.

With `CC(C)C[C@H](N)C(=O)N1CCSc2ccccc2C1`, the INHIBITION was 48%.

For `Cc1cc2c(cc1Cl)C=CC1(CCN(CC(=O)NC3CCCC3)CC1)O2`, the INHIBITION is given as 32.7%.

`Cc1cc2n(n1)CC(CNCc1ccc(OCC3CC3)nc1)CN2` (stereo not drawn): the INHIBITION is listed as -101%.

Take `CC(C)Oc1cc(N2C[C@H](C3CC3)[C@@H](N)C2)nc(N)n1`: the INHIBITION is -211%.

Regarding `CN(C)CC1(O)CCN(S(=O)(=O)c2cccc(F)c2)C1` (stereo not drawn), the INHIBITION came out at 66.7%.

Turning to `O=C(O)c1cccc2c(Br)cccc12`, the INHIBITION is listed as -180%.
